Data taken from PubChem BioAssay (Tox21).
Records with an inconclusive call do not appear. Entries that show only a call come without a potency. Activity calls are given as the source filed them. Calls follow the shape of the dose curve; as a rule, active = well fitted cell-killing curve with a large enough effect in the repeat runs; inconclusive = weak or mixed curves, or effect the other way; inactive = flat fitted curve, though single readings scatter.

Assay: qHTS assay to identify small molecule antagonists of the retinoid acid receptor (RAR) signaling pathway - cell viability counter screen (AID 1159551); also: nearly all actives have a fitted effect of over 35% in size
Details: C3RL4 cells viability, ATP luminescence (CellTiter-Glo), 6 h; series mostly up to 92.4 µM
Source text: U.S. Tox21 Program National Center for Advancing Translational Sciences [NCATS] NIH Chemical Genomics Center [NCGC] U.S. Environmental Protection Agency [EPA] National Institutes of Environmental Health Sciences [NIEHS] National Toxicology Program [NTP] U.S. Food and Drug Administration [FDA] Tox21 Assay Overview: All-trans Retinoic acid (atRA) is the potent natural metabolite of retinol and plays an important role in normal embryonic development and maintenance of cellular phenotype in adult animals. atRA is the activating ligand for the retinoic acid receptors (RARs) which form heterodimers with retinoid X receptors (RXRs) on the retinoic acid response element (RARE). Through activation of the RAR/RXRs nuclear receptors, atRA regulates the transcription of a large number of protein-coding genes and regulatory RNAs. Intracellular levels of atRA are controlled by the retinol signaling pathway (RSP) that regulates the biosynthesis and catabolism of atRA to maintain physiological levels. Chemicals that interfere with the RSP can cause abnormal intracellular levels of atRA and therefore are potential developmental toxicants. To assess compounds for the potential adverse effect on embryonic development through interfering with retinol signaling, a cell-based RARE luciferase reporter gene assay was used. C3RL4 cell line (OARSA/CFSAN/FDA, Laurel, MD) was used to screen Tox21 10K compound library for identifying inhibitors of the RSP. Also cytotoxicity was assessed by determining the viability of cells based on the quantitation of ATP.
Tox21 Assay Protocol Summary: C3RL4 cells were seeded at 1,000/well in 4 uL of assay medium into white solid 1,536-well tissue culture plates (Greiner Bio-One North America Inc. Monroe, NC) using a Multidrop Combi (Thermo Scientific, Waltham, MA) dispenser. After incubation at 37 C and 5% CO2 for an overnight, 23 nL of compounds dissolved in DMSO, positive control or DMSO only were transferred by a Pintool station (Kalypsys, San Diego, CA). One ul of 1 uM (final concentration) of Retinol was added right after the compound addition by using a Flying Reagent Dispenser (FRD) (Aurora Discovery, San Diego, CA). After 6 hr incubation at 37 C and 5% CO2, 5 uL of CellTiter-Glo reagent (Promega Corporation, Madison, WI) was added to each assay plate using an FRD. Luminescence was quantified on a ViewLux plate reader (PerkinElmer, Waltham, MA) after 30 min incubation at room temperature.
With `N#CCCCl` the Potency was “inactive”. For `COC(=O)c1sccc1S(=O)(=O)NC(=O)Nc1nc(C)nc(OC)n1`, the Potency was “inactive”. With `Cc1c(COC(=O)[C@@H]2[C@H](/C=C(\Cl)C(F)(F)F)C2(C)C)cccc1-c1ccccc1` the Potency was “inactive”. In the case of `CCOc1cc(C=O)ccc1O`, the Potency is reported as “inactive”. In the case of `Nc1ccc(Cl)c(Cl)c1`, the Potency is reported as “inactive”. In the case of `Oc1cc(Cl)ccc1Cl`, the Potency is reported as “inactive”. With `CN(C)C(=O)Nc1ccc(Cl)cc1` the Potency was “inactive”. In the case of `COc1ccc(C=O)cc1`, the Potency is reported as “inactive”. With `CCCCCCCCCCCOC(=O)c1ccccc1C(=O)OCCCCCCCCCCC` the Potency was “inactive”. For `C=CC(=O)OCCO`, the Potency was “inactive”. For `CNC(=O)N(C)c1nnc(C(C)(C)C)s1`, the Potency was “inactive”. For `C=CCc1ccc2c(c1)OCO2`, the Potency was “inactive”. In the case of `CCCCCc1cc(O)cc(O)c1`, the Potency is reported as “inactive”. In the case of `CC(C)C(=O)OCC(C)(C)C(OC(=O)C(C)C)C(C)C` (stereo not given), the Potency is reported as “inactive”. In the case of `CC1(C)C(C=C(Cl)Cl)C1C(=O)OC(C#N)c1cccc(Oc2ccccc2)c1` (stereo not given), the Potency is reported as “inactive”. In the case of `Cc1ccc(N)c(N)c1`, the Potency is reported as “inactive”. In the case of `CCc1cccc(CC)c1N(COC)C(=O)CCl`, the Potency is reported as “inactive”. For `c1nc[nH]n1`, the Potency was “inactive”. In the case of `C=CCc1ccc(OC)cc1`, the Potency is reported as “inactive”. With `Nc1c(Cl)cc([N+](=O)[O-])cc1Cl` the Potency was “inactive”. With `COc1ccc(C(CN(C)C)C2(O)CCCCC2)cc1` (stereo not given) the Potency was “inactive”. For `CCCCCCCCOC(=O)c1ccccc1C(=O)OCCCCCCCC`, the Potency was “inactive”. For `CC(O)CCO` (stereo not given), the Potency was “inactive”. For `CN(C)c1ccc(C(=O)c2ccc(N(C)C)cc2)cc1`, the Potency was “inactive”. In the case of `Nc1ccc(Cl)cc1N`, the Potency is reported as “inactive”. In the case of `Cc1cc(C)cc(C)c1`, the Potency is reported as “inactive”. With `CC(C)Oc1cc(-n2nc(C(C)(C)C)oc2=O)c(Cl)cc1Cl` the Potency was “inactive”. In the case of `Cc1cc(Cl)ccc1OCCCC(=O)O`, the Potency is reported as “inactive”. With `S=C1NCCN1` the Potency was “inactive”. For `CCC(CC)Nc1c([N+](=O)[O-])cc(C)c(C)c1[N+](=O)[O-]`, the Potency was “inactive”. With `N#CC(Br)Br` the Potency was “inactive”. With `CCN(CC)C(=O)/C(Cl)=C(\C)OP(=O)(OC)OC` the Potency was “inactive”. In the case of `CC(C)NC(C)C`, the Potency is reported as “inactive”. In the case of `Cc1ccc2c(c1N)C(=O)c1ccccc1C2=O`, the Potency is reported as “inactive”. For `O=[N+]([O-])c1c(Cl)c(Cl)c(Cl)c(Cl)c1Cl`, the Potency was “inactive”. With `Cc1ccccc1[N+](=O)[O-]` the Potency was “inactive”. In the case of `O=C(O)C(F)(F)C(F)(F)C(F)(F)C(F)(F)C(F)(F)C(F)(F)C(F)(F)F`, the Potency is reported as “inactive”. In the case of `CC(C)c1ccc(CO)cc1`, the Potency is reported as “inactive”. In the case of `C1=Cc2cccc3cccc1c23`, the Potency is reported as “inactive”. For `Oc1c(Cl)c(Cl)c(Cl)c(Cl)c1Cl`, the Potency was “inactive”.
